{"source": "PubChem BioAssay AID686978", "about": "(National Center for Advancing Translational Sciences (NCATS), 2013)", "note": "The whole screen tested about 420,000 compounds, of which about 64,000 (15%) were called active. About 27% were inconclusive and are not listed. Not all results are given here. Unmarked numbers belong to inactive results. Calls follow the shape of the dose curve; as a rule, active = well fitted inhibition curve with a large enough effect; inconclusive = small, poorly fitted or top-dose-only effect; inactive = flat fitted curve, though single readings scatter. % is scaled to controls: 0 for no effect and ±100 for the full control effect; potency is read from the fitted curve at half-maximal effect."}
{"assay": "qHTS for Inhibitors of human tyrosyl-DNA phosphodiesterase 1 (TDP1): qHTS in cells in absence of CPT; also: nearly all actives have a fitted effect of over 55% in size", "conditions": "DT40 Tdp1-/- hTDP1 cells, no CPT, ATP luminescence, 48 h; activity change, negative = growth inhibition: at 46.2 µM (top of the series)", "method_in_brief": "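Stably hTDP1-transfected Tdp1-null chicken DT40 cells were treated with library compounds minus camptothecin and grown for at least 48 hr at 37 °C, after which cellular ATP was quantified by luminescence.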", "units": {"activity change, negative = growth inhibition": "%"}}
{"smiles": "COc1ccc(NC(=O)CSc2nnc(C3CC3)n2C)cc1S(=O)(=O)N1CCCCC1", "activity change, negative = growth inhibition": 19.6}
{"smiles": "Cc1nnc(SC(C)C(=O)c2c[nH]c3ccccc23)n1C1CC1", "note": "(centres undefined)", "activity change, negative = growth inhibition": -23.9}
{"smiles": "COc1cc(-c2nc(S(=O)(=O)c3ccc(Cl)cc3)c(N(C)C)o2)cc(OC)c1OC", "activity change, negative = growth inhibition": -18.5}
{"smiles": "CC1CC1C(=O)OCC(=O)Nc1cccc(F)c1", "note": "(centres undefined)", "activity change, negative = growth inhibition": 7.03}
{"smiles": "O=C(CSc1n[nH]c(-c2cccnc2)n1)Nc1ccc(Cl)cc1", "activity change, negative = growth inhibition": -10.4}
{"smiles": "CC(C)Cn1c(=O)c2ccccc2n2c(-c3cccc(Cl)c3)nnc12", "Potency": "25.9 µM (active)"}
{"smiles": "O=C(Nc1cccc(F)c1)N1CC2(CCN(C(=O)c3csnn3)CC2)C1", "activity change, negative = growth inhibition": -12.5}
{"smiles": "COc1ccc(OC)c(/C=N/NC(=O)CSc2nnc(C)n2-c2ccccc2)c1", "activity change, negative = growth inhibition": -3.99}
{"smiles": "CN(CC(=O)Nc1c(Cl)cccc1Cl)C(=O)CC1OC(=O)c2ccccc21", "note": "(centres undefined)", "activity change, negative = growth inhibition": 2.57}
{"smiles": "COC(=O)CSc1ncnc2c1cnn2-c1ccc(C)cc1C", "activity change, negative = growth inhibition": -16.2}
{"smiles": "COc1ccc2c(c1)c(=Cc1ccc(N(C)C)cc1)c1cc(-c3ccccc3)[n+](C)n12", "Potency": "0.92 µM (active)"}
{"smiles": "COC(=O)c1ccc(-c2nc3cc(NC(C)=O)ccc3o2)cc1", "activity change, negative = growth inhibition": -15}
{"smiles": "O=c1c2cc(Br)ccc2nc(-c2cccc(Cl)c2)n1O", "Potency": "23.1 µM (active)"}
{"smiles": "CC(C)n1c(=S)[nH]c2cc(C(F)(F)F)ccc21", "Potency": "16.4 µM (active)"}
{"smiles": "COc1ccc(CC(=O)Nc2ccccc2NC(=O)c2ccco2)cc1OC", "activity change, negative = growth inhibition": -8.13}
{"smiles": "CC(C)CCNC(=O)CC1C(=O)N(Cc2ccccc2)C(C)c2nc3ccccc3n21", "note": "(centres undefined)", "activity change, negative = growth inhibition": -18.9}
{"smiles": "CCOc1ccc2[nH]c(=O)c(CN(CCCO)S(=O)(=O)c3ccc(F)cc3)cc2c1", "Potency": "16.4 µM (active)"}
{"smiles": "COc1cccc(/C=C/C(=O)OCC(=O)N2CCN(c3ccccc3)CC2)c1", "activity change, negative = growth inhibition": -8.54}
{"smiles": "Cc1nn(C)cc1C(=O)NNC(=S)Nc1ccc(Cl)cc1", "activity change, negative = growth inhibition": -3.84}
{"smiles": "CCNC(=O)C1CCCN(C(=O)c2cc(F)ccc2C)CC1", "note": "(centres undefined)", "activity change, negative = growth inhibition": -17.4}
{"smiles": "COC(=O)C(C)Sc1ccc2nnc(-c3cccc(F)c3)n2n1", "note": "(centres undefined)", "activity change, negative = growth inhibition": -17.7}
{"smiles": "COCCCNC(NC(=O)c1ccc(OC)cc1)C(Cl)(Cl)Cl", "note": "(centres undefined)", "activity change, negative = growth inhibition": -25.3}
{"smiles": "Nc1[nH]c(C(=O)c2ccccc2)c(-c2ccc(Br)cc2)c1C(=O)NC1CC1", "activity change, negative = growth inhibition": -9.87}
{"smiles": "COc1ccc(CCNC(=O)CN2CCC(n3nnc4cc(F)ccc43)CC2)cc1OC", "activity change, negative = growth inhibition": -21.5}
{"smiles": "Cc1ccccc1NC(=O)c1cnn(-c2ccccc2)c1NC(=O)c1ccco1", "activity change, negative = growth inhibition": -7.32}
{"smiles": "O=C(NCCCn1ccnc1)Nc1ccc(Cl)cc1Cl", "activity change, negative = growth inhibition": -10.9}
{"smiles": "CC(CC(=O)N1CCN(c2ccccc2)CC1)S(=O)(=O)c1ccc2c(c1)NC(=O)CS2", "note": "(centres undefined)", "Potency": "20.6 µM (active)"}
{"smiles": "O=C(O)c1ccccc1Cc1ccc(F)c2ccccc12", "activity change, negative = growth inhibition": 3.98}
{"smiles": "N[C@H]1CN(c2c(F)cc3c(=O)c(C(=O)O)cn(C4C[C@H]4F)c3c2Cl)CC12CC2", "note": "(some centres undefined)", "activity change, negative = growth inhibition": -27.3}
{"smiles": "CCC(=O)c1ccc(OCC(O)CN2CC(C)OC(C)C2)cc1", "note": "(centres undefined)", "activity change, negative = growth inhibition": -7.45}
{"smiles": "NS(=O)(=O)c1ccc(NC(=O)COC(=O)c2ccc(Cl)nc2)cc1", "activity change, negative = growth inhibition": -7.79}
{"smiles": "O=C(O)CSc1c2c(nc3cc(C(=O)Nc4cccc(C(F)(F)F)c4)ccc13)CCCC2", "activity change, negative = growth inhibition": -1.66}
{"smiles": "CCOC(=O)N1CCC(NC(=O)CCc2ccccc2)CC1", "activity change, negative = growth inhibition": -5.47}
{"smiles": "O=C1OC(Oc2ccc(Br)cc2)(c2ccccc2)c2ccccc21", "note": "(centres undefined)", "activity change, negative = growth inhibition": -16.8}
{"smiles": "CN(C(=O)COC(=O)Cn1cnc2c1c(=O)n(C)c(=O)n2C)C1(C#N)CCCCC1", "activity change, negative = growth inhibition": 0.855}
{"smiles": "N#Cc1ccccc1NC(=O)c1cccc(COc2ccc(Cl)cc2Cl)c1", "activity change, negative = growth inhibition": -7.54}
{"smiles": "COc1ccc(-c2ccc(C(=O)NCCN3CCOCC3)c3occc23)c(C)c1", "Potency": "20.6 µM (active)"}
{"smiles": "O=C(Nc1ccc2cn[nH]c2c1)c1ccc(S(=O)(=O)N2CCOCC2)cc1", "activity change, negative = growth inhibition": -19.1}
{"smiles": "CCNC(=O)N1CCN(S(=O)(=O)c2ccc3c(c2)OCCCO3)CC1", "activity change, negative = growth inhibition": -11.4}
{"smiles": "CN(Cc1ccccc1Cl)C(=O)C1CCC(=O)N(CCc2cccc(F)c2)C1", "note": "(centres undefined)", "activity change, negative = growth inhibition": -23.9}
{"smiles": "O=C(c1ccc(CS(=O)Cc2ccccc2Cl)o1)N1CCN(c2ccccc2)CC1", "note": "(centres undefined)", "Potency": "20.6 µM (active)"}
{"smiles": "O=C1c2ccccc2S(=O)(=O)N1CC(O)Cn1c2ccccc2c2ccccc21", "note": "(centres undefined)", "activity change, negative = growth inhibition": -9.56}
{"smiles": "O=C(CCNS(=O)(=O)c1ccccc1)NCCSc1ccc(Br)cc1", "activity change, negative = growth inhibition": -13.8}
{"smiles": "O=[N+]([O-])c1ccc(O)c(/C=N/Nc2ccccc2[N+](=O)[O-])c1", "Potency": "18.4 µM (active)"}
{"smiles": "COc1cccc(/C=N\\Nc2nncc(-c3ccccc3)n2)c1", "activity change, negative = growth inhibition": -26}
{"smiles": "CC1(OC(=O)CCc2ccccc2)C(=O)C=C2C=C(c3ccc(C#N)cc3)N(CCc3ccccn3)C=C2C1=O", "note": "(centres undefined)", "activity change, negative = growth inhibition": -15.3}
{"smiles": "COc1ccc(C2=NO[C@@H]3C(=O)N(Cc4ccccc4)C(=O)[C@H]23)cc1OC", "activity change, negative = growth inhibition": 0.579}
{"smiles": "CCOC(=O)C(C)n1cnc2c(nnn2-c2cccc(OC)c2)c1=O", "note": "(centres undefined)", "activity change, negative = growth inhibition": 2.83}
{"smiles": "CCOC(=O)C1=C(O)/C(=C/c2ccc(OCC(=O)Nc3ccc(C)cc3)cc2)N=C1C", "activity change, negative = growth inhibition": -4.71}
{"smiles": "COc1ccc(C2C(C(=O)Nc3ccccc3OC)=C(C)Nc3nnnn32)c(OC)c1", "note": "(centres undefined)", "activity change, negative = growth inhibition": -22.7}
{"smiles": "O=C1c2ccccc2NC(c2ccccc2O)N1NS(=O)(=O)c1ccccc1", "note": "(centres undefined)", "activity change, negative = growth inhibition": -7.78}
{"smiles": "Cc1ccc(S(=O)(=O)c2nnn3c2nc(N2CCN(c4ccccc4F)CC2)c2cc(Cl)ccc23)cc1C", "activity change, negative = growth inhibition": 1.48}
{"smiles": "O=C(CCl)N(Cc1cccc([N+](=O)[O-])c1)c1cccc(Cl)c1", "Potency": "4.11 µM (active)"}
{"smiles": "CC(C)c1ccc(NC(=O)Cn2ncc3ccccc32)cc1", "activity change, negative = growth inhibition": -26.9}
